“And” between values parts separate entries of the source, which are not always exact repeats. Equal entries are not always repeated. Results filed as inconclusive are left out. A call without a number means that no potency is given here. Some compounds were tested as several samples or in several runs, with calls that do not always agree. The source made the active and inactive calls. Unless noted, calls follow the shape of the dose curve; as a rule, active = well fitted curve in the direction sought with a large enough effect in the repeat runs; inconclusive = weak or mixed curves; inactive = no such curve, though single readings can be large; an effect the other way counts as inactive or inconclusive.
Tests used:
[1] = qHTS assay to identify small molecule agonists of the peroxisome proliferator-activated receptor delta (PPARd) signaling pathway - cell viability counter screen (AID 743211); also: nearly all actives have a fitted effect of over 55% in size; also: potency is read from the fitted curve at half-maximal effect
How it was run: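 Counter screen for cytotoxicity run in parallel with the PPARd reporter screen. Beta-lactamase reporter HEK293H cells exposed to compounds 17 h; ATP-based CellTiter-Glo luminescence quantified viability.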

[2] = target: Peroxisome proliferator-activated receptor delta (Homo sapiens) (UniProt Q03181); test: qHTS assay to identify small molecule agonists of the peroxisome proliferator-activated receptor delta (PPARd) signaling pathway (AID 743212; calls by dose curve)
Peroxisome proliferator-activated receptor delta (Homo sapiens), sequence (Q03181 whole entry, looked up): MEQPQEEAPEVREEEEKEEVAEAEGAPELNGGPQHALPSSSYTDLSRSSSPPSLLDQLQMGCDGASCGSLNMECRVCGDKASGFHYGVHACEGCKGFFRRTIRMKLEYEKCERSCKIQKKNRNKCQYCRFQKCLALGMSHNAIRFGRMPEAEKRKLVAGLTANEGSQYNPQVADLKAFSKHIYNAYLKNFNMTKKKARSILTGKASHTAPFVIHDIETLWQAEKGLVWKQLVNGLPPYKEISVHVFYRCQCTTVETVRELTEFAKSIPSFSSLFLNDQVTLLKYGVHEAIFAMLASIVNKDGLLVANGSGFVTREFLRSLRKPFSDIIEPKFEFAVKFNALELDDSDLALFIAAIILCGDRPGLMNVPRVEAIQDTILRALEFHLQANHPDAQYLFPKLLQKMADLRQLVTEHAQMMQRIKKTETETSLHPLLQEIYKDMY
How it was run: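 Quantitative high-throughput agonist screen in a HEK293H beta-lactamase reporter line under UAS control. Compounds in DMSO, at 37 C. Fluorescence read after 2 h with FRET substrate at room temperature.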

[3] = qHTS assay to identify small molecule antagonists of the peroxisome proliferator-activated receptor delta (PPARd) signaling pathway - cell viability counter screen (AID 743213); also: nearly all actives have a fitted effect of over 50% in size; also: potency is read from the fitted curve at half-maximal effect
How it was run: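 Cytotoxicity counter screen: CellTiter-Glo luminescence read 30 min after addition, in the same wells as the reporter assay. There, PPARd UAS-bla HEK293H cells (3000/well) were treated 17 h at 37 C with compound and 300 nM L165041.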

[4] = target: Peroxisome proliferator-activated receptor delta (Homo sapiens) (UniProt Q03181); test: qHTS assay to identify small molecule antagonists of the peroxisome proliferator-activated receptor delta (PPARd) signaling pathway (AID 743215; active = well fitted inhibition curve with a large enough effect in the signal ratio in the repeat runs, not every such curve was filed as active; the % refers to the signal ratio;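 also: cells stimulated with agonist L165041 at 300 nM final during compound exposure; series mostly up to about 62 µM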)
How it was run: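 With L165041 present at 300 nM final, compounds were incubated 17 h at 37 C on PPARd UAS-bla HEK293H cells. A FRET-based beta-lactamase substrate was then applied for 2 h at room temperature and fluorescence intensity recorded.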

[5] = qHTS assay to identify small molecule agonists of the farnesoid-X-receptor (FXR) signaling pathway - cell viability counter screen (AID 743218); also: nearly all actives have a fitted effect of over 45% in size
How it was run: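 After 16 h at 37 C with test compounds, FXR-bla HEK 293T cells were given LiveBLAzer B/G substrate for 2 h at RT and then CellTiter-Glo; luminescence was taken after 30 min.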

[6] = qHTS assay to identify small molecule antagonists of the farnesoid-X-receptor (FXR) signaling pathway - cell viability counter screen (AID 743221; active = well fitted cell-killing curve with a large enough effect in the repeat runs, not every such curve was filed as active; also: nearly all actives have a fitted effect of over 50% in size; also: potency is read from the fitted curve at half-maximal effect)
How it was run: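 Multiplexed counter screen: viability of FXR-bla HEK 293T cells under agonist stimulation by chenodeoxycholic acid (50 uM, final) and test compound for 16 h at 37 C, measured by CellTiter-Glo luminescence in the reporter wells.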

[7] = qHTS assay to identify small molecule agonists of the vitamin D receptor (VDR) signaling pathway - cell viability counter screen (AID 743224); also: nearly all actives have a fitted effect of over 50% in size; also: potency is read from the fitted curve at half-maximal effect
How it was run: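 Here cell health was gauged by luminescent ATP detection (CellTiter-Glo, 30 min RT) in VDR-bla cells that had been incubated with test compounds for 16 h at 37C and 5% CO2.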

[8] = qHTS assay to identify small molecule antagonists of the vitamin D receptor (VDR) signaling pathway - cell viability counter screen (AID 743225); also: nearly all actives have a fitted effect of over 50% in size; also: potency is read from the fitted curve at half-maximal effect
How it was run: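 HEK293T VDR-bla; cpd + 1a,25-(OH)2D3 3 nM final, 16 h 37C/5% CO2; B/G FRET substrate 2 h RT; then CellTiter-Glo 30 min RT, luminescence.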

[9] = qHTS assay to identify small molecule agonists of the NFkB signaling pathway - cell viability counter screen (AID 1159515; calls by dose curve; also: nearly all actives have a fitted effect of over 55% in size; also: potency is read from the fitted curve at half-maximal effect)
How it was run: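 5 hr compound treatment of NFkB-bla ME-180 cells (2,000/well, seeded overnight beforehand), followed by reporter substrate for 1.5 hr. CellTiter-Glo added afterward; luminescence after 30 min RT.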

[10] = qHTS assay to identify small molecule agonists of the endoplasmic reticulum stress response signaling pathway (AID 1159516; active = well fitted activation curve with a large enough effect in the signal ratio in the repeat runs, not every such curve was filed as active; the % refers to the signal ratio)
How it was run: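 Reporter HeLa cells (ESRE-beta-lactamase) underwent 5 hr compound incubation at 37 C and 5% CO2 in quantitative HTS format. Detection followed 2 hr of FRET substrate loading at room temperature.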

[11] = qHTS assay to identify small molecule agonists of the endoplasmic reticulum stress response signaling pathway - cell viability counter screen (AID 1159517; calls by dose curve; also: nearly all actives have a fitted effect of over 50% in size; also: potency is read from the fitted curve at half-maximal effect)
How it was run: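 Counter-screen wells were identical to the reporter wells. Cells were plated at 1,500 per well and dosed for 5 hr, then read for luminescence 30 min after CellTiter-Glo addition.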

[12] = qHTS assay to identify small molecule antagonists of the retinoid-related orphan receptor gamma (ROR-gamma) signaling pathway - cell viability counter screen (AID 1159520); also: nearly all actives have a fitted effect of over 50% in size; also: potency is read from the fitted curve at half-maximal effect
How it was run: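 Tet-on ROR gamma CHO cells were given compounds for 2 hr, then doxycycline hyclate at 1 uM final, and incubated 16 hr at 37 C. Viability was measured as ATP content by CellTiter-Glo luminescence.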

[13] = target: Nuclear receptor ROR-gamma (Homo sapiens) (UniProt P51449); test: qHTS assay to identify small molecule antagonists of the retinoid-related orphan receptor gamma (ROR-gamma) signaling pathway (AID 1159521)
How it was run: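 Cells were plated, rested 4 h at 37 C, exposed to compounds for 2 h, then given 1 uM final doxycycline hyclate to induce RORγ expression. After 16 h, ONE-Glo luminescence from the ROR response element reporter was measured.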

[14] = qHTS assay to identify small molecule agonists of the AP-1 signaling pathway - cell viability counter screen (AID 1159525; calls by dose curve; also: nearly all actives have a fitted effect of over 55% in size; also: potency is read from the fitted curve at half-maximal effect)
How it was run: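 AP-1-bla ME-180 cells in Opti-MEM with 0.5% dialyzed FBS, compound exposure 5 h at 37 C in 15-point titration. Viability read in the same wells as ATP content by CellTiter-Glo luminescence, normalised to tetra-n-octylammonium bromide and DMSO controls.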

[15] = qHTS assay to identify small molecule agonists of the AP-1 signaling pathway (AID 1159526; calls by dose curve; also: potency is read from the fitted curve at half-maximal effect)
[16] = target: Retinoic acid receptor RXR-alpha (Homo sapiens) (UniProt P19793); test: qHTS assay to identify small molecule agonists of the RXR signaling pathway (AID 1159527; calls by dose curve; also: nearly all actives have a fitted effect of over 35% in size; also: potency is read from the fitted curve at half-maximal effect)
Retinoic acid receptor RXR-alpha (Homo sapiens), sequence (P19793 whole entry, looked up): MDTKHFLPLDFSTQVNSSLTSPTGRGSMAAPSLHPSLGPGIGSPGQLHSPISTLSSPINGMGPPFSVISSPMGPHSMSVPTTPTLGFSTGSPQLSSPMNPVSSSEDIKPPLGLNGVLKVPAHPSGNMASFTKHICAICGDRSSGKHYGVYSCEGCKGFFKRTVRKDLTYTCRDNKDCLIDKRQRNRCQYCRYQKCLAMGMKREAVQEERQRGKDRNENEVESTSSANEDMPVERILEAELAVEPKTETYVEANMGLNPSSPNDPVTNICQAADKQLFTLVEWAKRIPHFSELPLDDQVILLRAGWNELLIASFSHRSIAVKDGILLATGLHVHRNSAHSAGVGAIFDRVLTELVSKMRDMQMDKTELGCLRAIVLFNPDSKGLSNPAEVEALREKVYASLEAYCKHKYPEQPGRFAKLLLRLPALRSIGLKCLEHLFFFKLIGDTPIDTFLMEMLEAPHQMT
How it was run: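 Cells plated at 2,000/well, rested 5 hr at 37 C, pin-dosed with DMSO compound solutions, incubated 16 hr, then loaded with B/G FRET substrate for 2 hr at RT before dual-emission fluorescence reading.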

[17] = target: Bile acid receptor (Homo sapiens) (UniProt Q96RI1); test: qHTS assay to identify small molecule antagonists of the farnesoid-X-receptor (FXR) signaling pathway (AID 743217; active = well fitted inhibition curve with a large enough effect in the signal ratio in the repeat runs, not every such curve was filed as active; the % refers to the signal ratio)
Bile acid receptor (Homo sapiens), sequence (Q96RI1 whole entry, looked up): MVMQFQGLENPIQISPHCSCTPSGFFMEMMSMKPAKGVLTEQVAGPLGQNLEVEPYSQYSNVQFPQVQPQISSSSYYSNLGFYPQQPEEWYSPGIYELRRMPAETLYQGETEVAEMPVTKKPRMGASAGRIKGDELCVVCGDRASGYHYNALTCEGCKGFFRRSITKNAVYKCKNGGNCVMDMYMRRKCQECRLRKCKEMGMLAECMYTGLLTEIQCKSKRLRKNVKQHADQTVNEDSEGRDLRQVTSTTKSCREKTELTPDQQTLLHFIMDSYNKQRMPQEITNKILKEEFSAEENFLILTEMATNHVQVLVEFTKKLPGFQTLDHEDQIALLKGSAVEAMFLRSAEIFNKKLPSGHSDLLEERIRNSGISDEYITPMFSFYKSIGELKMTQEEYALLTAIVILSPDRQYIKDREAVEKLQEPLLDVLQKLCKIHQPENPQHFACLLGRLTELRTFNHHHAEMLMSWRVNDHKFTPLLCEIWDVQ
How it was run: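 In this cell-based antagonist screen, inhibition of CDCA-driven (50 uM final) UAS-beta-lactamase expression in HEK 293T cells was measured by FRET fluorescence following 16 h compound exposure at 37 °C.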

[18] = target: Bile acid receptor (Homo sapiens) (UniProt Q96RI1); test: qHTS assay to identify small molecule agonists of the farnesoid-X-receptor (FXR) signaling pathway (AID 743220; active = well fitted activation curve with a large enough effect in the signal ratio in the repeat runs, not every such curve was filed as active; the % refers to the signal ratio)
How it was run: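 Beta-lactamase reporter under UAS control in GeneBLAzer FXR HEK 293T cells (5000/well) measured with LiveBLAzer FRET substrate after 2 h at room temperature. Compound exposure lasted 16 h at 37C.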

[19] = target: Vitamin D3 receptor (Homo sapiens) (UniProt P11473); test: qHTS assay to identify small molecule agonists of the vitamin D receptor (VDR) signaling pathway (AID 743222; calls by dose curve)
Vitamin D3 receptor (Homo sapiens), sequence (P11473 whole entry, looked up): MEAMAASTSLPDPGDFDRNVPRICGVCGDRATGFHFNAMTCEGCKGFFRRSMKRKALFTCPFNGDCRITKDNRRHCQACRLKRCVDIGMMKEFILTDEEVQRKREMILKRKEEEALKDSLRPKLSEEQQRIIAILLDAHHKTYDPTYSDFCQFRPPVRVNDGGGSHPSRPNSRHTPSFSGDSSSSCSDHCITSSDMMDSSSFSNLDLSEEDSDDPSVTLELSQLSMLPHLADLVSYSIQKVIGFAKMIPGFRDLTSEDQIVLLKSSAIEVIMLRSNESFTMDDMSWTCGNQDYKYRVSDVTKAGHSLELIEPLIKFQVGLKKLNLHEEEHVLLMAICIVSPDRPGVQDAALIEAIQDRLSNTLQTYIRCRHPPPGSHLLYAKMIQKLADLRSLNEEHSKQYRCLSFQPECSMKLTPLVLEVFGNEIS
How it was run: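 VDR-bla cells were seeded, left 4 h, treated with compounds in DMSO for 16 h, incubated 2 h at RT with B/G FRET substrate, and read for fluorescence.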

[20] = target: Vitamin D3 receptor (Homo sapiens) (UniProt P11473); test: qHTS assay to identify small molecule antagonists of the vitamin D receptor (VDR) signaling pathway (AID 743223; active = well fitted inhibition curve with a large enough effect in the signal ratio in the repeat runs, not every such curve was filed as active; the % refers to the signal ratio)
How it was run: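 Cells carrying a VDR-driven beta-lactamase reporter (VDR-bla) were co-treated with compound and 3 nM final 1alpha,25-dihydroxyvitamin D3 for 16 h at 37C; reporter activity was measured as FRET substrate fluorescence after 2 h at room temperature.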

Row | Structure (SMILES) | Potency [1] | outcome [2] | Potency [3] | outcome [4] | Potency [5] | Potency [6] | Potency [7] | Potency [8] | Potency [9] | outcome [10] | Potency [11] | Potency [12] | Potency [13] | Potency [14] | Potency [15] | Potency [16] | Potency [17] | outcome [18] | outcome [19] | Potency [20]
1 | CCOP(=S)(OCC)Oc1ccc2c(C)c(Cl)c(=O)oc2c1 | inactive | inactive | inactive | inactive | inactive | inactive | inactive | inactive | inactive | inactive | inactive | inactive | inactive | inactive | inactive |  |  |  |  | 
2 | O=[N+]([O-])O | inactive |  | inactive |  | inactive | inactive | inactive | inactive | inactive | inactive | inactive | inactive |  | inactive | inactive | inactive and 21.9 µM (active) |  |  |  | 
3 | CCCCCCCCCCCC(=O)O | inactive |  | inactive |  |  | inactive | inactive | inactive | inactive | inactive | inactive | inactive |  | inactive | inactive | 55.1 µM (active) and 63 µM (active) |  |  |  | 
4 | CCCCCCCCCCCCCC[P+](CCCCCC)(CCCCCC)CCCCCC | 7.8 µM (active) and 2.47 µM (active) and 61.6 nM (active) | inactive | 15.6 µM (active) and 3.92 µM (active) |  |  | 22 µM (active) and 15.6 µM (active) and inactive | 9.82 µM (active) and 5.54 µM (active) | 19.6 µM (active) and 17.5 µM (active) | 19.6 µM (active) and 24.7 µM (active) and inactive | inactive | 31 µM (active) and 27.8 µM (active) and inactive | 9.73 µM (active) and 19.5 µM (active) |  | 11 µM (active) and 19.7 µM (active) and inactive | inactive |  | inactive | inactive |  | 
5 | CCn1cc[n+](C)c1C | inactive |  | inactive |  |  | inactive | inactive | inactive | inactive | inactive | inactive | inactive | inactive | inactive | inactive | inactive |  |  | inactive | inactive
6 | O=C(O)c1ccccc1O | inactive |  | inactive |  |  | inactive | inactive | inactive | inactive | inactive | inactive | inactive |  | inactive | inactive | inactive |  |  |  | 
7 | O=c1nc(O)n(Cl)c(=O)n1Cl | inactive |  | inactive |  |  | inactive | inactive | inactive | inactive | inactive | inactive | inactive | inactive | inactive | inactive | inactive |  |  |  | 
8 | CCCC[n+]1ccc(C)cc1 | inactive and 48.7 µM (active) |  | inactive and 43.4 µM (active) |  | inactive | inactive | inactive and 43.4 µM (active) | inactive and 48.7 µM (active) | inactive | inactive | inactive | inactive and 60.8 µM (active) |  | inactive and 48.7 µM (active) | 13.8 µM (active) and inactive | inactive |  |  |  | 
9 | CCCCCCn1cc[n+](C)c1 | inactive |  | inactive |  |  | inactive | inactive | inactive | inactive | inactive | inactive | inactive | inactive | inactive | inactive | inactive |  |  |  | 

Reference: PubChem BioAssay (Tox21)
